Measurements published in PubChem BioAssay AID720610 (Broad Institute, 2013).
Results filed as inconclusive are left out. Calls of active or inactive are those of the source.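 The calls were made as follows: active = compounds whose fitted half-maximal signal loss occurs at or below twice the top dose at every exposure time; inconclusive = exposure times disagree on the call; inactive = the rest.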

Test: cytotoxicity in HeLa cells, metabolic dye – Alamar Blue fluorescence, 8-48 h, dry powder, mechanism study for HRAS target identification, late-stage follow-up (AID 720610)
Details: HeLa viability; series mostly up to 35 µM

Compound | outcome
Cc1onc(C(=O)N2CCN(C(c3ccncc3)c3ccncc3)CC2)c1[N+](=O)[O-] | inactive
CCC(=O)N(c1ccc(OC)c(Cl)c1)C(C(=O)NCCc1ccccc1)c1cccs1 (configuration not stated) | inactive
